# Measurements published in PubChem BioAssay (NCI).
# Compounds without any hit were thinned out: in the full panel of roughly 83,000, 20% have a hit.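 Percent growth is the endpoint: 0 to 100 indicates growth inhibition (40 means 60% inhibition), 0 means no net growth, and negative values indicate cell death.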 Activity calls are given as the source filed them. How the source made its calls: active means growth percent below 10; inactive means the rest.
# Test system: OVCAR-5 ovarian
# Assay: NCI-60 one-dose screen, 48 h (100 = growth as untreated, 0 = no growth, -100 = all killed)
# Conditions: 10 µM unless noted
row,Structure (SMILES),growth
1,COP(=O)(OC)C(c1ccccc1)(c1ccccc1)c1ccccc1,101% (inactive)
2,O=c1ccn(C2CC=C(CO)O2)c(=O)[nH]1 (stereo not drawn),102% (inactive)
3,COc1ccc2c(c1)C(=Nc1cc(OC)c(OC)c(OC)c1)C(=O)N2,99.5% (inactive)
4,CC(=O)/C(=C/c1ccc(Cl)cc1)C(=O)c1ccccc1,111% (inactive)
5,Clc1ccc2nc(CI)c(CI)nc2c1,91% (inactive)
6,COc1cc(C2CC(C3C(=O)N(C)C(=O)N(C)C3=O)=NN2C=O)cc(OC)c1OC (stereo not drawn),107% (inactive)
7,O=C(/C=C/c1ccc([N+](=O)[O-])cc1)c1ccc2c3c(cccc13)CC2,89.8% (inactive)
8,COc1ccc(CC(=O)Nc2nn3c(-c4cc(C(F)(F)F)cc(C(F)(F)F)c4)nnc3s2)cc1,96% (inactive)
9,O=[N+]([O-])c1ccc2[nH]cc(-c3c4ccccc4cc4[nH]c5ccc([N+](=O)[O-])cc5c34)c2c1,67.8% (inactive)
10,O=Nc1c2cccnc2n2nnc3ccc(Cl)cc3c12,94.9% (inactive)

# Test system: OVCAR-4 ovarian
# Assay: as above
# Conditions: 10 µM unless noted
row,Structure (SMILES),growth
1,CN1CCN(c2nc3scc(-c4ccccc4)c3c(=O)[nH]2)CC1,97.4% (inactive)
2,O=C(COc1cccc(/C=C2\Oc3ccc4ccccc4c3C2=O)c1)c1ccc([N+](=O)[O-])cc1,81.8% (inactive)
3,CCCCCCCCCCN1CCC(N2CCCCC2)CC1,53.7% (inactive)
4,Nc1nc2c(c(=O)[nH]1)C1(C(=O)Nc3ccccc31)c1c(nc(N)[nH]c1=O)N2,102% (inactive)
5,O=c1c2ccccc2c2nccn2c2cc(Cl)ccc12,81.5% (inactive)
6,N#Cc1c(NC(=O)c2ccco2)[n+]([O-])c2cc(Cl)c(Cl)cc2[n+]1[O-],100% (inactive)
7,CCOC(=O)N1CCC(N=C2CSc3nnc(-c4cc(C(F)(F)F)cc(C(F)(F)F)c4)n3N2)CC1,25.1% (inactive)
8,Cn1c(N2N=C(c3ccc(Cl)cc3)CC2c2ccccc2)nc(-c2ccccc2)c(C#N)c1=O (stereo not drawn),89.4% (inactive)
9,CCSCC1CC(O)(c2ccccc2)C(c2ccccc2)C(c2ccc(Cl)cc2)O1 (stereo not drawn),33.8% (inactive)
10,N#Cc1ccc(-c2csc(Nc3ccc4nc5n(c(=O)c4c3)CCC5)n2)cc1,109% (inactive)
11,COc1cccc(/C=C2\Cc3ccccc3C2=O)c1,101% (inactive)
12,C(#Cc1ccccc1C#Cc1ccccn1)c1ccc(OCCCCCCOc2ccc(C#Cc3ccccc3C#Cc3ccccn3)cc2)cc1,46.5% (inactive)
13,CN(C)c1ccc(-c2nc3ncc(Br)cc3o2)cc1,113% (inactive)
14,Cc1ccc(S(=O)(=O)N2CCN(C(=O)CSc3nc4ccc(C)cc4[nH]3)CC2)cc1,107% (inactive)
15,COC(=O)c1c(NC(=O)CSc2nnnn2-c2ccc(OC)cc2)sc(C)c1C,94.5% (inactive)
16,CCN(CC)CCNCC(=O)Oc1ccc(/C=C/C(=O)CC(=O)/C=C/c2ccc(OC(=O)CNCCN(CC)CC)c(OC)c2)cc1OC,44.3% (inactive)
17,Cc1ccc2c(c1)C(=O)/C(=C\Nc1ccc(C(N)=O)cc1)C(O)O2 (stereo not drawn),101% (inactive)
18,COc1cc(/C=C/C(=O)C(C(=O)/C=C/c2ccc(OC(=O)CCNc3nnc(C)s3)c(OC)c2)C(=O)CCNc2nnc(C)s2)ccc1OC(=O)CCNc1nnc(C)s1,35.9% (inactive)
19,[N-]=[N+]=NCc1cccc(/C(O)=C/C(=O)C(=O)O)c1,94.9% (inactive)

row,Structure (SMILES),growth
1,Clc1ccc(C2c3ccccc3-c3nccn32)c(Cl)c1 (stereo not drawn),47.3% (inactive)
2,O=C(O)C1CCN(S(=O)(=O)c2ccc(-c3ccccc3)cc2)CC1,106% (inactive)
3,CSc1nc(N)c2c(n1)N(C)C=NS2(=O)=O,108% (inactive)
4,Cc1sc2nc(NCc3ccccc3)[nH]c(=O)c2c1C,91.7% (inactive)
5,Cc1cc(Br)c(C)cc1Br,103% (inactive)
6,O=C(/C=C(\Nc1ccccc1)c1ccccc1)c1cn(-c2ccc([N+](=O)[O-])cc2)nn1,87.9% (inactive)
7,COc1ccc(C2=NN(C=O)C(c3cccc(Nc4ccnc5cc(Cl)ccc45)c3)C2)cc1 (stereo not drawn),40.1% (inactive)
8,COc1ccc(NS(=O)(=O)N2CCCCC2)cc1,125% (inactive)
9,C[C@H]1C(=O)N2c3ccccc3[C@@]3(O)C[C@@H](n4cnc5ccccc5c4=O)C(=O)N1[C@@H]23,109% (inactive)
10,COP(=O)(OC)C(c1ccccc1)(c1ccccc1)c1ccccc1,93.2% (inactive)
11,O=c1ccn(C2CC=C(CO)O2)c(=O)[nH]1 (stereo not drawn),110% (inactive)
12,COc1ccc2c(c1)C(=Nc1cc(OC)c(OC)c(OC)c1)C(=O)N2,111% (inactive)
13,CC(=O)/C(=C/c1ccc(Cl)cc1)C(=O)c1ccccc1,79.7% (inactive)
14,Clc1ccc2nc(CI)c(CI)nc2c1,100% (inactive)
15,COc1cc(C2CC(C3C(=O)N(C)C(=O)N(C)C3=O)=NN2C=O)cc(OC)c1OC (stereo not drawn),107% (inactive)
16,O=C(/C=C/c1ccc([N+](=O)[O-])cc1)c1ccc2c3c(cccc13)CC2,75.8% (inactive)
17,COc1ccc(CC(=O)Nc2nn3c(-c4cc(C(F)(F)F)cc(C(F)(F)F)c4)nnc3s2)cc1,66.3% (inactive)
18,O=[N+]([O-])c1ccc2[nH]cc(-c3c4ccccc4cc4[nH]c5ccc([N+](=O)[O-])cc5c34)c2c1,26.7% (inactive)
19,O=Nc1c2cccnc2n2nnc3ccc(Cl)cc3c12,-27.7% (active)
